# Measurements published in PubChem BioAssay (Tox21).
# Unmarked numbers belong to inactive results. Results filed as inconclusive are left out. The source made the active and inactive calls. Calls follow the shape of the full dose curve.
# Target: Acetylcholinesterase (Homo sapiens) (UniProt P22303)
# Assay: Acetylcholinesterase (AChE) small molecule antagonists: colormetric cell-based qHTS assay (AID 1347395); also: nearly all actives have a fitted effect of over 30% in size
# Details: SH-SY5Y cells AChE activity, colorimetric (Ellman); series mostly up to 115 µM; activity, negative = inhibition: at the top concentration
# Method in brief: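 SH-SY5Y cells; cpd 30 min 37 C; + DTNB/acetylthiocholine, 90 min 37 C; colorimetric thiocholine read; qHTS.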
# % is scaled to controls: 0 for no effect and ±100 for the full control effect.
# Sequence of Acetylcholinesterase (Homo sapiens) (P22303 whole entry, looked up): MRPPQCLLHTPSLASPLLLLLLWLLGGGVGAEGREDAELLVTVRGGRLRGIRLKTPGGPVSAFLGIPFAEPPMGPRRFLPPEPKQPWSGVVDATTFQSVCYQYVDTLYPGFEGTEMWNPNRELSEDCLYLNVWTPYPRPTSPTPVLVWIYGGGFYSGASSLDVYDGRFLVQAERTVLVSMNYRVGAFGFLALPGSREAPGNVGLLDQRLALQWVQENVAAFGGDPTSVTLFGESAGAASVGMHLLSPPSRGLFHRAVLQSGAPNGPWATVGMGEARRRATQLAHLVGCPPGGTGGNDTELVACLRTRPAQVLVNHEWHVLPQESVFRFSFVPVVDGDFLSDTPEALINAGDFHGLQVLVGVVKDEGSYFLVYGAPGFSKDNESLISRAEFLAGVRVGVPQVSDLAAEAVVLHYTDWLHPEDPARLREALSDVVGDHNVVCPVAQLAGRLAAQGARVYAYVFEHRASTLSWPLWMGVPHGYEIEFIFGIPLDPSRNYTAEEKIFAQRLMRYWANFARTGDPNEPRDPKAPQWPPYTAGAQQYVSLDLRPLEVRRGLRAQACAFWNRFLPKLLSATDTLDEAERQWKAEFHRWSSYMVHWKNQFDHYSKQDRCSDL
SMILES,"activity, negative = inhibition",Potency
CC(=O)NCCCCCC(=O)O,4.99% [at 52.9 µM],–
CCOC(=O)NNc1nncc2ccccc12,–,inactive
CC(C)(C)CC(C)(C)N,-0.28%,–
c1ccc2scnc2c1,–,inactive
CCCCOc1cc(C(=O)NCCN(CC)CC)c2ccccc2n1,0.793% [at 52.9 µM],–
Clc1ccc2c(c1)Nc1ccccc1S2,2.59% [at 52.9 µM],–
O=c1c(-c2ccc(O)cc2)coc2cc(O)ccc12,–,inactive
O=C1CCC(C2CCCCC2)CC1,-8.46%,–
CC(C)(C)c1cc(CCC(=O)OCC(COC(=O)CCc2cc(C(C)(C)C)c(O)c(C(C)(C)C)c2)(COC(=O)CCc2cc(C(C)(C)C)c(O)c(C(C)(C)C)c2)COC(=O)CCc2cc(C(C)(C)C)c(O)c(C(C)(C)C)c2)cc(C(C)(C)C)c1O,3.15% [at 52.9 µM],–
C=C1[C@H]2CC[C@@H]3[C@H]2C(C)(C)CCC[C@]13C,6.76%,–
CC(C)(CO)C(O)C(=O)NCCCO (stereo not given),-2.93%,–
CCOC(=O)c1ccc(C)cc1,0.505%,–
C[C@]12C=CC(=O)C=C1[C@@H](F)C[C@@H]1[C@@H]2[C@@H](O)C[C@@]2(C)[C@H]1CC[C@]2(O)C(=O)CO,3.17% [at 52.9 µM],–
COc1cccc(OC)c1O,-0.862%,–
C=C(C)C(=O)OCCOc1ccccc1,0.405%,–
Nc1nc2ccc(OC(F)(F)F)cc2s1,1.14% [at 52.9 µM],–
C/C=C(/C(=C/C)c1ccc(O)cc1)c1ccc(O)cc1,1.14% [at 52.9 µM],–
Cc1ccsc1C(=CCCN1CCC[C@@H](C(=O)O)C1)c1sccc1C,0.589% [at 52.9 µM],–
CCN(C=O)CC,4.64%,–
CC1=C(CC(=O)O)c2cc(F)ccc2/C1=C\c1ccc(S(C)=O)cc1 (stereo not given),–,inactive

SMILES,"activity, negative = inhibition",Potency
O=C(O)CCCCCCC(=O)O,-4.5%,–
O=C(O)Cc1cccc2ccccc12,–,inactive
Cc1cc(C2(c3cc(C)c(O)cc3C)OS(=O)(=O)c3ccccc32)c(C)cc1O,–,inactive
CCOC(=O)Cn1c(=O)sc2cccc(Cl)c21,-12.8%,–
O=C(O)c1ccc(Cl)c(Cl)c1,0.481%,–
C=Cc1c(C)c2cc3[nH]c(cc4nc(cc5nc(cc1[nH]2)C(C)=C5CCC(=O)O)C(CCC(=O)O)=C4C)c(C)c3C=C,9.84% [at 52.9 µM],–
CCOc1ccc(NC(=O)CC(C)O)cc1 (stereo not given),–,inactive
CCCCOCC(C)O (stereo not given),0.214%,–
Cc1c(C(=O)c2c[nH]n(C)c2=O)ccc(S(C)(=O)=O)c1C1=NOCC1,-5.7% [at 52.9 µM],–
CCCCCCCCCCCCCCCCC,-0.493%,–
CC1(C)S[C@@H]2[C@H](NC(=O)C(C(=O)O)c3ccccc3)C(=O)N2[C@H]1C(=O)O (stereo not given in full),0.41% [at 52.9 µM],–
Cn1ccnc1,-0.0485%,–
CCOCCn1c(C2CCN(CCc3ccc(C(C)(C)C(=O)O)cc3)CC2)nc2ccccc21,4.77% [at 52.9 µM],–
Cc1cc2nc(N)sc2cc1C,-4.74%,–
NC(N)=NCCN1CCCCCCC1,6.69% [at 0.435 µM],–
CC1=C(Br)C(=O)C(Br)=C/C1=C(/c1ccccc1S(=O)(=O)O)c1cc(Br)c(O)c(Br)c1C,2.46% [at 52.9 µM],–
O=C(NCC1CN(c2ccc(N3CCOCC3=O)cc2)C(=O)O1)c1ccc(Cl)s1 (stereo not given),-1.14% [at 52.9 µM],–
CC(C)(Oc1ccc(Cl)cc1)C(=O)OCCCOC(=O)C(C)(C)Oc1ccc(Cl)cc1,1.59% [at 52.9 µM],–
CN(C)C(=O)Nc1ccc(Cl)c(Cl)c1,–,inactive
CCCCCCCCCCCCN1CCCC1=O,1.12%,–

# Target: Acetylcholinesterase (Homo sapiens) (UniProt P22303)
# Assay: Acetylcholinesterase (AChE) small molecule antagonists: enzyme-based qHTS assay (AID 1347397); also: nearly all actives have a fitted effect of over 55% in size
# Details: Potency: AChE enzyme activity inhibition; outcome: AChE enzyme activity inhibition; series mostly up to 115 µM; activity change, negative = inhibition: at the top concentration
# Method in brief: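 Tox21 library chemicals are tested in qHTS format against recombinant human AChE. The enzyme, dispensed at 50 mU/mL, sits with compound for 30 min at room temperature. A DTNB–acetylthiocholine cocktail follows, and colour is read after 10 min.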
SMILES,"activity change, negative = inhibition",Potency
CC(=O)NCCCCCC(=O)O,1.79% [at 53 µM],–
CCOC(=O)NNc1nncc2ccccc12,–,inactive
CC(C)(C)CC(C)(C)N,0.682%,–
c1ccc2scnc2c1,–,inactive
CCCCOc1cc(C(=O)NCCN(CC)CC)c2ccccc2n1,1.1% [at 53 µM],–
Clc1ccc2c(c1)Nc1ccccc1S2,0.27% [at 53 µM],–
O=c1c(-c2ccc(O)cc2)coc2cc(O)ccc12,–,inactive
O=C1CCC(C2CCCCC2)CC1,-3.17%,–
CC(C)(C)c1cc(CCC(=O)OCC(COC(=O)CCc2cc(C(C)(C)C)c(O)c(C(C)(C)C)c2)(COC(=O)CCc2cc(C(C)(C)C)c(O)c(C(C)(C)C)c2)COC(=O)CCc2cc(C(C)(C)C)c(O)c(C(C)(C)C)c2)cc(C(C)(C)C)c1O,0.474% [at 53 µM],–
C=C1[C@H]2CC[C@@H]3[C@H]2C(C)(C)CCC[C@]13C,-1.76%,–
CC(C)(CO)C(O)C(=O)NCCCO (stereo not given),-1.65%,–
CCOC(=O)c1ccc(C)cc1,-0.55%,–
C[C@]12C=CC(=O)C=C1[C@@H](F)C[C@@H]1[C@@H]2[C@@H](O)C[C@@]2(C)[C@H]1CC[C@]2(O)C(=O)CO,0.463% [at 53 µM],–
COc1cccc(OC)c1O,1.49%,–
C=C(C)C(=O)OCCOc1ccccc1,0.0657%,–
Nc1nc2ccc(OC(F)(F)F)cc2s1,0.293% [at 53 µM],–
C/C=C(/C(=C/C)c1ccc(O)cc1)c1ccc(O)cc1,-9.23% [at 53 µM],–
Cc1ccsc1C(=CCCN1CCC[C@@H](C(=O)O)C1)c1sccc1C,0.274% [at 53 µM],–
CCN(C=O)CC,-0.149%,–
CC1=C(CC(=O)O)c2cc(F)ccc2/C1=C\c1ccc(S(C)=O)cc1 (stereo not given),–,inactive

SMILES,"activity change, negative = inhibition",Potency
O=C(O)CCCCCCC(=O)O,0.411%,–
O=C(O)Cc1cccc2ccccc12,–,inactive
Cc1cc(C2(c3cc(C)c(O)cc3C)OS(=O)(=O)c3ccccc32)c(C)cc1O,–,inactive
CCOC(=O)Cn1c(=O)sc2cccc(Cl)c21,0.547%,–
O=C(O)c1ccc(Cl)c(Cl)c1,0.271%,–
C=Cc1c(C)c2cc3[nH]c(cc4nc(cc5nc(cc1[nH]2)C(C)=C5CCC(=O)O)C(CCC(=O)O)=C4C)c(C)c3C=C,13.3% [at 53 µM],–
CCOc1ccc(NC(=O)CC(C)O)cc1 (stereo not given),–,inactive
CCCCOCC(C)O (stereo not given),0.409%,–
Cc1c(C(=O)c2c[nH]n(C)c2=O)ccc(S(C)(=O)=O)c1C1=NOCC1,1.39% [at 53 µM],–
CCCCCCCCCCCCCCCCC,-0.387%,–
CC1(C)S[C@@H]2[C@H](NC(=O)C(C(=O)O)c3ccccc3)C(=O)N2[C@H]1C(=O)O (stereo not given in full),0.491% [at 53 µM],–
Cn1ccnc1,0.419%,–
CCOCCn1c(C2CCN(CCc3ccc(C(C)(C)C(=O)O)cc3)CC2)nc2ccccc21,-0.0925% [at 53 µM],–
Cc1cc2nc(N)sc2cc1C,-0.666%,–
NC(N)=NCCN1CCCCCCC1,0% [at 0.435 µM],–
CC1=C(Br)C(=O)C(Br)=C/C1=C(/c1ccccc1S(=O)(=O)O)c1cc(Br)c(O)c(Br)c1C,1.19% [at 53 µM],–
O=C(NCC1CN(c2ccc(N3CCOCC3=O)cc2)C(=O)O1)c1ccc(Cl)s1 (stereo not given),0.406% [at 53 µM],–
CC(C)(Oc1ccc(Cl)cc1)C(=O)OCCCOC(=O)C(C)(C)Oc1ccc(Cl)cc1,0.415% [at 53 µM],–
CN(C)C(=O)Nc1ccc(Cl)c(Cl)c1,–,inactive
CCCCCCCCCCCCN1CCCC1=O,0.855%,–
